# Data as given in PubChem BioAssay (NCATS).
# Records with an inconclusive call do not appear. Where a call stands in place of a potency, no number is given. Activity calls are given as the source filed them. Calls follow the shape of the dose curve; as a rule, active = well fitted curve in the direction sought with a large enough effect; inconclusive = small, poorly fitted or top-dose-only effect, or another doubt; inactive = no such curve, though single readings can be large; an effect the other way counts as inactive or inconclusive.
# Key:
# [1] = qHTS of pediatric cancer cell lines to identify multiple opportunities for drug repurposing: Primary screen for MG 63 (6-TG R) cells (AID 1347105); also: nearly all actives have a fitted effect of over 50% in size; also: potency is read from the fitted curve at half-maximal effect
# How it was run: (§1)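 Plated cells (500-1,000 per well, growth media) were allowed to settle for 5 hours, treated with compound dilutions for 48 hours, then lysed with CellTiter-Glo for 15 min at room temperature before luminescence reading.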
# [2] = qHTS of pediatric cancer cell lines to identify multiple opportunities for drug repurposing: Primary screen for control Hh wild type fibroblast cells (AID 1347106);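 also: series mostly up to about 46 µM; a drop in luminescence marks cytotoxicity and a rise apparent proliferation; nearly all actives have a fitted effect of over 55% in size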
# How it was run: (§2)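 Cells (500-1,000/well) in growth media were settled 5 h at 37 degrees C, then given compounds for 48 h. Viability was read as CellTiter-Glo luminescence. Primary runs used MIPE at 11 points (0.78 nM-46 µM) and NPC at 8 points (0.59 nM-46 µM); follow-ups used 11 points.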
# [3] = qHTS of pediatric cancer cell lines to identify multiple opportunities for drug repurposing: Primary screen for Rh30 cells (AID 1347107); also: series mostly up to about 46 µM; nearly all actives have a fitted effect of over 75% in size
# How it was run: as §2
# [4] = qHTS of pediatric cancer cell lines to identify multiple opportunities for drug repurposing: Primary screen for Rh41 cells (AID 1347108);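 also: series mostly up to about 46 µM; luminescence drop marks cytotoxic hits; nearly all actives have a fitted effect of over 70% in size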
# How it was run: as §1
# [5] = qHTS of pediatric cancer cell lines to identify multiple opportunities for drug repurposing: Primary screen for RD cells (AID 1347104); also: nearly all actives have a fitted effect of over 55% in size
# How it was run: as §1
# [6] = qHTS of pediatric cancer cell lines to identify multiple opportunities for drug repurposing: Confirmatory screen for NB1643 cells (AID 1347109); also: nearly all actives have a fitted effect of over 45% in size
# How it was run: as §2
# [7] = qHTS of pediatric cancer cell lines to identify multiple opportunities for drug repurposing: Confirmatory screen for A673 cells (AID 1347110);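 also: potency is read from the fitted curve at half-maximal effect; cells exposed to compound for 48 h before the viability read; nearly all actives have a fitted effect of over 65% in size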
# How it was run: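 qHTS titration format: primary MIPE 0.78 nM-46 µM (11 pts), NPC 0.59 nM-46 µM; confirmation 11 pts. 48 h, CTG luminescence.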
# [8] = qHTS of pediatric cancer cell lines to identify multiple opportunities for drug repurposing: Confirmatory screen for SK-N-MC cells (AID 1347111);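 also: potency is read from the fitted curve at half-maximal effect; cells exposed to compound for 48 h before the readout; nearly all actives have a fitted effect of over 70% in size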
# How it was run: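 Metabolically active cells were quantified by ATP-dependent luminescence (CellTiter-Glo, 15 min at room temperature) following 48 h treatment. Cells had been plated at 500-1,000 per well and settled for 5 h beforehand.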
# [9] = qHTS of pediatric cancer cell lines to identify multiple opportunities for drug repurposing: Confirmatory screen for BT-12 cells (AID 1347112); also: nearly all actives have a fitted effect of over 55% in size
# How it was run: as §2
# [10] = qHTS of pediatric cancer cell lines to identify multiple opportunities for drug repurposing: Confirmatory screen for NB-EBc1 cells (AID 1347115);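 also: cells exposed to compound for 48 h before the viability read; nearly all actives have a fitted effect of over 45% in size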
# How it was run: as §2
smiles,measurement,setting,value
C[C@@H]1CC[C@H]2[C@@H](C)C(=O)O[C@@H]3O[C@@]4(C)CC[C@@H]1[C@]32OO4,Potency,[1],inactive
same,Potency,[2],inactive
same,Potency,[3],inactive
same,Potency,[4],inactive
CCc1cc(OC)c(C[C@H](C)N)cc1OC,Potency,[2],inactive
same,Potency,[3],inactive
Clc1ccc(C(OCCN2CCCCC2)c2ccccc2)cc1 (centres undefined),Potency,[1],inactive
same,Potency,[2],inactive
same,Potency,[3],inactive
COc1cc(CC(C)N)c(OC)cc1Br (centres undefined),Potency,[1],17.9 µM (active)
same,Potency,[3],inactive
Oc1ccc2[nH]cc(CCCCN3CC=C(c4ccccc4)CC3)c2c1,Potency,[1],inactive
same,Potency,[2],inactive
same,Potency,[3],inactive
same,Potency,[4],inactive
CN1CCC(N(Cc2ccccc2)c2ccccc2)CC1,Potency,[1],inactive
same,Potency,[2],inactive
same,Potency,[3],inactive
same,Potency,[4],inactive
COc1ccc2c(C(=O)c3ccc(Cl)cc3)c(C)n(CC(=O)O)c2c1,Potency,[5],inactive
same,Potency,[2],inactive
same,Potency,[3],inactive
same,Potency,[6],inactive
same,Potency,[7],7.37 µM (active)
same,Potency,[8],10.4 µM (active)
same,Potency,[9],inactive
same,Potency,[10],inactive
Cc1nnc2n1-c1sc(CCc3ccc(CC(C)C)cc3)cc1C(c1ccccc1Cl)=NC2C (centres undefined),Potency,[2],inactive
same,Potency,[3],inactive
